Results as given in the supplement of paper PMC11732987, “Enantioselective OTUD7B fragment discovery through chemoproteomics screening and high-throughput optimisation” (Communications Chemistry, 2025).

Columns and labels:
Test in all cases: log2 ratio of Biotin-Ahx-Ub-VS probe labelling (fragment/DMSO); higher = less target engagement (more negative = stronger competition), active = hit call of the paper (q ≤ 0.05, log2 ratio ≤ -1)
Conditions in all cases: compound concentration: 200 uM; treatment time: 3 h
ALG13 = biological target: T1, ALG13 (UniProt Q9NP73)
T1 sequence (whole entry): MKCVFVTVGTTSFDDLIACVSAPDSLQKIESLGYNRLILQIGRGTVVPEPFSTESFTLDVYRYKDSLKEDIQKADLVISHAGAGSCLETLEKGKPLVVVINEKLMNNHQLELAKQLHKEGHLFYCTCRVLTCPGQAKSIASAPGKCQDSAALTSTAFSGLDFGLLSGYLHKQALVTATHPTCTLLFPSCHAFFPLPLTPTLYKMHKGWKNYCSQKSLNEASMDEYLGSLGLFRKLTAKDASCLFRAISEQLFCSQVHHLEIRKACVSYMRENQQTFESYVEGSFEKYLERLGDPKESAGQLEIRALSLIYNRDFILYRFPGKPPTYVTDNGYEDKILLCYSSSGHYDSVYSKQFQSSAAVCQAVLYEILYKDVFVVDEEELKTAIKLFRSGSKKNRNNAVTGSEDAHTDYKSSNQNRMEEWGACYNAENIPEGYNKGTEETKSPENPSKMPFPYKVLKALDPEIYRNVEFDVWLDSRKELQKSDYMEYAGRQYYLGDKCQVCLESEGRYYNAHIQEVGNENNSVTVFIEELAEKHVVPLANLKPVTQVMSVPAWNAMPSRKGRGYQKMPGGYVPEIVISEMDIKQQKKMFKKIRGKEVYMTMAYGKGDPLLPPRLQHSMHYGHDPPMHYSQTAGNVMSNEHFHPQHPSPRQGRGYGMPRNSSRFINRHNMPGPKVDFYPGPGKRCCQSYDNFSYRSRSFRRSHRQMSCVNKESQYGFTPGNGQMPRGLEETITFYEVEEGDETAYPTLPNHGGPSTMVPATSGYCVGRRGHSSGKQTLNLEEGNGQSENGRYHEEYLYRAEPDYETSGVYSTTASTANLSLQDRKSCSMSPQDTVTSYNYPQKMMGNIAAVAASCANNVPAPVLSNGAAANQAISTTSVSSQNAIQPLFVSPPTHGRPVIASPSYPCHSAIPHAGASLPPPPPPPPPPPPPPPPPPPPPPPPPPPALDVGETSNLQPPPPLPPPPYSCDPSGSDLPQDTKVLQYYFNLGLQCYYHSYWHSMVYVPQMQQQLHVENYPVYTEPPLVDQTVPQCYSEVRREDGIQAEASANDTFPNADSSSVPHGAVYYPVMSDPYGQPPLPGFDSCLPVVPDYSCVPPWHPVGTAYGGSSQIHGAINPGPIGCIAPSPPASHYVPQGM
Summary of the method: (§1)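 Each value is an average log2 ratio of fragment to vehicle, tested by unpaired t-test. The underlying Spectronaut label-free quantities were global-median-normalised, and only proteins with ≥2 unique peptides were included. Triplicate HEK293T lysate samples (495 µg) were exposed to fragment at 200 µM or vehicle for 3 h, then to Biotin-Ahx-Ub-VS at 0.5 µM final for 1 h, before NeutrAvidin enrichment of labelled DUBs, LysC and trypsin digestion, and diaPASEF LC-MS/MS.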

ATXN3 = ATXN3 (UniProt P54252)
Chain of ATXN3 (P54252 whole entry): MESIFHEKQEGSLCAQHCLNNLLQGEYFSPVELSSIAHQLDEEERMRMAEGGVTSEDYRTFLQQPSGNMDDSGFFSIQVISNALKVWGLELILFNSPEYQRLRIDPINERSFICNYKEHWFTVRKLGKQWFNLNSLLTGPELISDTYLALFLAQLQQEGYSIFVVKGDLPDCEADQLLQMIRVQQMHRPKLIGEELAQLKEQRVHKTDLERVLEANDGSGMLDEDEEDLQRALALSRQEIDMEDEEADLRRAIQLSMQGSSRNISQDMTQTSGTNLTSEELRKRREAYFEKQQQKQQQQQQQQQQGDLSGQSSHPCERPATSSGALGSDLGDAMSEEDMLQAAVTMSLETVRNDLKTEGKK
Summary of the method: as §1

BAP1 = biological target: T2, BAP1 (UniProt Q92560)
T2 sequence (whole entry): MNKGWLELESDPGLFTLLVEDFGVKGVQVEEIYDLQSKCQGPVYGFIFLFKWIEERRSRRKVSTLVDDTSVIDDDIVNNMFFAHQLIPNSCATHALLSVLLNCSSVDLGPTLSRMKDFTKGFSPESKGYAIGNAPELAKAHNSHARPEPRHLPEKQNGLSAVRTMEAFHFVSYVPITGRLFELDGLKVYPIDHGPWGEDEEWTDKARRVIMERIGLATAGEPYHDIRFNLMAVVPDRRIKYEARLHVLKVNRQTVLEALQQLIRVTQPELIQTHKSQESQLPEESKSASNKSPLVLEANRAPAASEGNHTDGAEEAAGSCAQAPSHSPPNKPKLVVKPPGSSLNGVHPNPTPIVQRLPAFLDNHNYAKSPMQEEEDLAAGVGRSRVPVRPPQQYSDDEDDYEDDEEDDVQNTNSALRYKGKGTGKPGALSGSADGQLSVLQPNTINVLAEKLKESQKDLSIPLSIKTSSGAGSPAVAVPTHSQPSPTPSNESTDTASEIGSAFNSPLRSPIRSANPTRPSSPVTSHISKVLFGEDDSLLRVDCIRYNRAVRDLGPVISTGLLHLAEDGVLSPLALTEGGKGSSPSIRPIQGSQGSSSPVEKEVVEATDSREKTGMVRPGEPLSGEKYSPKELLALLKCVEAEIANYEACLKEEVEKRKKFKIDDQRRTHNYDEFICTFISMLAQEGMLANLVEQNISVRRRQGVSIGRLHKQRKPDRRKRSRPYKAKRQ
Summary of the method: as §1

EIF3F = EIF3F (UniProt O00303)
Chain of EIF3F (O00303 whole entry): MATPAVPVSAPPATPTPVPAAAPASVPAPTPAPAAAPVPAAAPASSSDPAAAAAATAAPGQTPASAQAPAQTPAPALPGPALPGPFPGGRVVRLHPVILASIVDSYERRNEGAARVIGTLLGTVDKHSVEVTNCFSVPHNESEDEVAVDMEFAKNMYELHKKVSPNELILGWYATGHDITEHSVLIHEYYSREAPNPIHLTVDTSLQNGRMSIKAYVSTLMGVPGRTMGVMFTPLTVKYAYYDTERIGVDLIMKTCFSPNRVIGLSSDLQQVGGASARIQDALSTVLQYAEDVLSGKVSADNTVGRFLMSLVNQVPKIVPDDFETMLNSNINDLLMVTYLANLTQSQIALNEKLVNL
Summary of the method: as §1

EIF3H = EIF3H (UniProt O15372)
Chain of EIF3H (O15372 whole entry): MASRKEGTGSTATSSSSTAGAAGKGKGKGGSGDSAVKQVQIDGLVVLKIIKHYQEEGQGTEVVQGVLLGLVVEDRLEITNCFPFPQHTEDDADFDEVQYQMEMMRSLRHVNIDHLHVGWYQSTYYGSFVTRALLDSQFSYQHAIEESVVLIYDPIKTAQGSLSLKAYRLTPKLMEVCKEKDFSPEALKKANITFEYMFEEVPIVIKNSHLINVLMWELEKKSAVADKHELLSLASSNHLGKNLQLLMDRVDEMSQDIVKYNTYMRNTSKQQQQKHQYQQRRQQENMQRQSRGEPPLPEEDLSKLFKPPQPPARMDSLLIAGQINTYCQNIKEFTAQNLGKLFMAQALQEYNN
Summary of the method: as §1

FAM105A = biological target: T3, FAM105A (UniProt Q9NUU6)
T3 sequence (whole entry): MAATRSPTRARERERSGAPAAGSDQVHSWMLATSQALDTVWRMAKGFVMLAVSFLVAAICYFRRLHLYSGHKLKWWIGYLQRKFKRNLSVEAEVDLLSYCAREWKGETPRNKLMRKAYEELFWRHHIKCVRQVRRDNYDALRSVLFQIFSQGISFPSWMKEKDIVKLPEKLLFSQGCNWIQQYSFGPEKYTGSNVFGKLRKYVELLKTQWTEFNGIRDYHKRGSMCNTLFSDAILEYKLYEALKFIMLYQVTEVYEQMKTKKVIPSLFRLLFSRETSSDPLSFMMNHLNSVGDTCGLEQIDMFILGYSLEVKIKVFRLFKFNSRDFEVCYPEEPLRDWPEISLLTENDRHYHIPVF
Summary of the method: as §1

OTUB1 = OTUB1 (UniProt Q96FW1)
Chain of OTUB1 (Q96FW1 whole entry): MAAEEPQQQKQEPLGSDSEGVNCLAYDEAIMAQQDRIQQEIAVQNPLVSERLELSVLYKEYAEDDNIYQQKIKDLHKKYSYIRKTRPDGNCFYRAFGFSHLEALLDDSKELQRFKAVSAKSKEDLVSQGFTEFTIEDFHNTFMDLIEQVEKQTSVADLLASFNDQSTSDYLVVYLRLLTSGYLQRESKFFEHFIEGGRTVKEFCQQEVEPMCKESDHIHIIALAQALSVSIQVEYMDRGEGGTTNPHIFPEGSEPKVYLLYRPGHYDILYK
Summary of the method: as §1

OTUD4 = biological target: T4, OTUD4 (UniProt Q01804)
T4 sequence (whole entry): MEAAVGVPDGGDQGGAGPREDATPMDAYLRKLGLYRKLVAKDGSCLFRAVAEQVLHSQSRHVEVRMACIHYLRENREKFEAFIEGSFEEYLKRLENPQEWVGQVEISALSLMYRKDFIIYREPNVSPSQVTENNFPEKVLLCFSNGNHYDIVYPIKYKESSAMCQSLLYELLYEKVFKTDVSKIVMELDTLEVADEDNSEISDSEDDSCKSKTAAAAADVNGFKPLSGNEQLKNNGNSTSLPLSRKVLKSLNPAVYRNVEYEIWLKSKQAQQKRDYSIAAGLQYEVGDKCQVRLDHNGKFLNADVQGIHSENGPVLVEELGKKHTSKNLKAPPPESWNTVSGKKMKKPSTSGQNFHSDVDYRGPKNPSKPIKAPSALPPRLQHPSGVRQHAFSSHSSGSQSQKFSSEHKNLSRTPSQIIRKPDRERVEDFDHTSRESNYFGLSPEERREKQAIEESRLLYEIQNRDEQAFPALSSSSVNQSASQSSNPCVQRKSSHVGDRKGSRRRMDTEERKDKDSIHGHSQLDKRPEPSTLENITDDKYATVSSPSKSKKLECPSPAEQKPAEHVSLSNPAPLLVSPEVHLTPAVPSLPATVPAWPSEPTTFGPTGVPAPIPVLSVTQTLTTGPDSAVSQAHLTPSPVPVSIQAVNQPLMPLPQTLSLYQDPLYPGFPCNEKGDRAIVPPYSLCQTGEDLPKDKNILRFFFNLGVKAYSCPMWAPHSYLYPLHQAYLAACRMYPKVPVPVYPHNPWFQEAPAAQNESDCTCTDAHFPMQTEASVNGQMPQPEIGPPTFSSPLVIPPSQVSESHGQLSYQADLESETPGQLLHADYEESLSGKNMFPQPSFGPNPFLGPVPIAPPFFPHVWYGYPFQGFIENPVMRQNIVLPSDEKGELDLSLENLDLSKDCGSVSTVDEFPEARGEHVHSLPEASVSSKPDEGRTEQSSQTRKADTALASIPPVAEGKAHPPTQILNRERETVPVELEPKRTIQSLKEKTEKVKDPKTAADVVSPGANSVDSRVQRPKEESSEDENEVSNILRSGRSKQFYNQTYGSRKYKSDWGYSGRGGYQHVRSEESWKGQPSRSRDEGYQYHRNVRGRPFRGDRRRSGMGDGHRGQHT
Summary of the method: as §1

OTUD5 = biological target: T5, OTUD5 (UniProt Q96G74)
T5 sequence (whole entry): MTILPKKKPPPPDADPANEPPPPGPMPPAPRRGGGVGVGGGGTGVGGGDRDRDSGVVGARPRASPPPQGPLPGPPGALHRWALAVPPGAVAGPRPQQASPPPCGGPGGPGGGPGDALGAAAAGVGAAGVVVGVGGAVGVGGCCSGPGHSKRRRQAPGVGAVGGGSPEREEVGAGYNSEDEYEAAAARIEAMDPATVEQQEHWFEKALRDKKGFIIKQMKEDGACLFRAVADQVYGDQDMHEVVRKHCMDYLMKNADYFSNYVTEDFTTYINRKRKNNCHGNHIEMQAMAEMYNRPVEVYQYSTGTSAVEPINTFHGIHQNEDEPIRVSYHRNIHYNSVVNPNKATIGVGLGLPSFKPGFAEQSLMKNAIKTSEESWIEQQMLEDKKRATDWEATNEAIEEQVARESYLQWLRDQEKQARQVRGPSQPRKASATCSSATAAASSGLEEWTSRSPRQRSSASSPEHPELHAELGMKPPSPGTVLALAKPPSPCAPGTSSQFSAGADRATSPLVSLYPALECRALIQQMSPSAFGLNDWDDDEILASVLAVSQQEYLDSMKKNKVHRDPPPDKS
Summary of the method: as §1

Measured: log2 ratio of Biotin-Ahx-Ub-VS probe labelling

O=C(CCl)N1CCOC2(CCC2)C1
inactive: ALG13 -0.352 | ATXN3 -0.0796 | BAP1 -0.352 | EIF3F -0.125 | EIF3H 0.226 | FAM105A -0.0758 | OTUB1 -0.141 | OTUD4 -0.57 | OTUD5 -0.148
